From PubChem BioAssay (Tox21)
Results filed as inconclusive are left out. A call without a number means that no potency is given here. Activity calls are given as the source filed them. Calls come from the whole dose curve.

Molecular target: Beta-2 adrenergic receptor (Homo sapiens) (UniProt P07550)
Experiment: Adrenergic beta2 receptor (ADRB2) small molecule agonists, cell-based qHTS assay (AID 1963593);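 note: CHO cells stably overexpressing human ADRB2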
Method in brief: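 CHO cells stably over-expressing ADRB2 were plated overnight at 37C, then dosed with compounds plus a stimulation mix containing 100uM IBMX and 25uM Ro-20-1724 for 0.5hr at room temperature. cAMP was measured by HTRF competition, 1hr.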

Sequence of Beta-2 adrenergic receptor (Homo sapiens) (P07550 whole entry, looked up): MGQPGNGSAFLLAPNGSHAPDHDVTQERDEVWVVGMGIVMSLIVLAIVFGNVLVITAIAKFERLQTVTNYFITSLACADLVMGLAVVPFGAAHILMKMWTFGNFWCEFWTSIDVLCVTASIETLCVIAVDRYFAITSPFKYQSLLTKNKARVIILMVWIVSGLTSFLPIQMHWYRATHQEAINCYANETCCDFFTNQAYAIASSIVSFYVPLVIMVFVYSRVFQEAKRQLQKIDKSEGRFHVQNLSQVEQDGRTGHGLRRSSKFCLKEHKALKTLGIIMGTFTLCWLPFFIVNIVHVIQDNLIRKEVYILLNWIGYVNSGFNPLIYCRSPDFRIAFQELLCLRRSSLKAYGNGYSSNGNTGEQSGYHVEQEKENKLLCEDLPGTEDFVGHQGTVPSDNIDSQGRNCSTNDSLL

SMILES | Potency
CC/C=C\CC/C=C/C(OCC)OCC | inactive
O=C(CCN1CCC(c2ccccc2)C1)c1ccc2c(c1)OCCO2 (stereo unspecified) | inactive
CCC(C)c1nccnc1OC (stereo unspecified) | inactive
Cc1c(Cl)cccc1[N+](=O)[O-] | inactive
O=C(Nc1cccc(C2=NCCN2)c1)Nc1cccc(C2=NCCN2)c1 | inactive
OCCCCC(O)CO (stereo unspecified) | inactive
CC(C)SCc1ccco1 | inactive
CNC(=O)c1cnn(-c2nc(N)c3ncn([C@@H]4O[C@H](CO)[C@@H](O)[C@H]4O)c3n2)c1 | inactive
Cc1ccc2cccnc2c1 | inactive
C=C(C)C(=O)OCC(O)CO (stereo unspecified) | inactive
CC1(C)S[C@@H]2[C@H](NC(=O)C(c3ccccc3)S(=O)(=O)O)C(=O)N2[C@H]1C(=O)O (stereo partly specified) | inactive
